CHRM1 PAM – positive allosteric modulators of human M1 muscarinic receptor; actives 0.088% (n = 360,000); activation, % at 3 µM; CHO-K1 hM1, Fluo-8 calcium fluorescence, ACh EC20; 0% = ACh EC20, 100% = maximal ACh; P11229; in the data active = activation above about 19%, passing the limit was not always enough
Target sequence (P11229 whole entry, looked up): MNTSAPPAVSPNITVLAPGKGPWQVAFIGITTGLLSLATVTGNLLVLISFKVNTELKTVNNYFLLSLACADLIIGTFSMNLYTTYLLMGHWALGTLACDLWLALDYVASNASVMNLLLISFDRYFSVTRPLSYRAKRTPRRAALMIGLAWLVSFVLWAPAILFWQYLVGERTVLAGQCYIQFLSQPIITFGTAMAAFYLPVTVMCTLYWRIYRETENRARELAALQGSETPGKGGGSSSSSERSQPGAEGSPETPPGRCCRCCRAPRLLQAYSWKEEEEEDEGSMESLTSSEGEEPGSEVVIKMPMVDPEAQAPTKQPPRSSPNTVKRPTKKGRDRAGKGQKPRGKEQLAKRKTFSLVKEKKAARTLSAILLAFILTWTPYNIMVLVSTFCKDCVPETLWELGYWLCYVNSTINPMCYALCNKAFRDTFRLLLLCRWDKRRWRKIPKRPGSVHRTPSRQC
CHO-K1 Ca PAM – counter-screen for M1 PAMs: effect in parental CHO-K1 cells | actives 0.02% (n = 360,000) | ATP EC20, Fluo-8 calcium fluorescence; 0% at ATP EC20, 100% at ATP max | activation, % at 3 µM;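 active = activation above the run cutoff, the mean activation of all test compounds plus 3 SD, cut at about 40% in these data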;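 note: peak over basal fluorescence ratio in a 140 s read after ATP addition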
CHRM1 antagonist – antagonists of human M1 muscarinic receptor; P11229; CHO-K1 hM1, Fluo-8 calcium fluorescence, ACh EC80 antagonist; inhibition, % at 3 µM; actives 1.3% (n = 360,000); AID 588852;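 active = percent inhibition above its own plate's cutoff, namely the mean of that plate's compound wells plus 3 SD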;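 note: peak over basal fluorescence ratio during 140 s after agonist addition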
CHRM1 agonist – human M1 muscarinic receptor agonism | P11229 | actives 0.33% (n = 360,000) | activation, % at 3 µM | CHO-K1 hM1, Fluo-8 calcium fluorescence, agonist mode; 0% DMSO, 100% acetylcholine EC100 | AID 588814;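 active = activation above the run's mean compound activation plus 3 SD, cut at about 16% in these data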;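 note: peak over basal fluorescence ratio within a 140 s kinetic read after compound addition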
M1 ag parental – nonselective activator or artifact in parental CHO-K1 cells; AID 602248; actives 0.48% (n = 360,000); Fluo-8 calcium fluorescence; scaled to maximal ATP response, vehicle zero; activation, % at 3 µM; in the data active = activation above about 15%;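 note: untransfected CHO-K1 host cells lacking M1 receptor as counterscreen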
CHO-K1 Ca antag – nonselective inhibitor or artifact in parental CHO-K1 cells; inhibition, % at 3 µM; ATP-induced calcium, Fluo-8 fluorescence; AID 602250; actives 0.6% (n = 360,000);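 active = inhibition above a per-plate cutoff, the plate's mean sample inhibition plus 3 SD, cut at about 24% in these data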
Large screens that a line does not name were inactive. Hits are enriched below; roughly 2.3% of the tested compounds scored in any of these assays.

CCN(CCn1cccn1)Cc1ccccc1OCC(O)CN1CCc2ccccc2C1 (stereo not drawn)	none
C[C@@H]1CN([C@@H](C)CO)C(=O)CCCn2nncc2CO[C@@H]1CN(C)C(=O)Nc1cccc(Oc2ccccn2)c1	none
CCCn1c(N)c(C(=O)COC(=O)c2cccc(S(=O)(=O)N3CCOCC3)c2)c(=O)[nH]c1=O	none
Cc1cc(C(=O)CSc2nncs2)c(C)n1-c1c(C)n(C)n(-c2ccccc2)c1=O	CHRM1 antagonist 54
Cc1ccc(/C=C(\NC(=O)c2ccccc2)C(=O)NCCN2CCOCC2)o1	CHO-K1 Ca antag 24
N#Cc1c(N2CCN(c3ccc(F)cc3)CC2)nc(N)c2c(N)nc3c(c12)CC(=O)N3C1CC1	CHRM1 antagonist 31
CC(c1ccccc1)n1cnc2ccccc2c1=O (stereo not drawn)	none
CCC(=O)c1ccc(OCC(=O)OCC(=O)Nc2ccc(C)c(S(=O)(=O)N3CCCCC3)c2)cc1	M1 ag parental 16
CCOC(=O)C1CCCN(CCC(=O)Nc2ccc(C)c(C)c2)C1 (stereo not drawn)	none
O=C(NCCc1cn2ccccc2n1)c1cc(COc2ccc3ncccc3c2)on1	M1 ag parental 19, CHO-K1 Ca antag 33
O=C(c1ccc(OC2CCN(C/C=C/c3ccccc3)CC2)cc1)N1CCCCC1	CHRM1 antagonist 29.5
Cc1ccn(CCC(=O)N2CCCC(N3CCN(c4ccccc4C)CC3)C2)n1 (stereo not drawn)	CHRM1 agonist 49
CC(=O)c1ccc(OCC(=O)Nc2cccc(S(=O)(=O)N3CCCC3)c2)cc1	CHRM1 antagonist 31
Cc1c(CCOC(=O)C2C3CC4CC(C3)CC2C4)sc[n+]1CC(=O)c1ccc(Br)cc1 (stereo not drawn)	CHRM1 antagonist 39
O=[N+]([O-])c1ccccc1S(=O)(=O)N1CCN(C2CCN(Cc3ccccc3)CC2)CC1	CHRM1 antagonist 54
Cc1ccc(NC(=O)C2CCN(c3ncnc4sc(C)c(C)c34)CC2)cc1S(=O)(=O)N(C)C	none
CC(C)(C)c1ccc(OCCNC(=S)NC(=O)c2cccnc2)cc1	none
Cc1ccc(C(=O)N/C(=C\c2ccco2)C(=O)NCCN2CCCCC2)cc1C	none
NS(=O)(=O)c1ccc(CCNC(=O)c2ccccc2-c2ccccc2)cc1	none
O=C(Nc1nnc(CCN2CCCCC2)s1)c1ccccc1Cl	M1 ag parental 20
O=C(COc1ccc(Cl)cc1Cl)Nc1ccc(CN2CCOCC2)cc1	none
COc1ccc(NC(=O)COC(=O)c2c3c(nc4ccccc24)CCCC3)cc1	CHRM1 antagonist 32.0
COc1ccc(-c2nc(C#N)c(N3CCN(c4ccccc4)CC3)o2)cc1	CHRM1 antagonist 29
COc1cc(NC(=O)C/C(C)=N/NC(=O)C(=O)NC2CCCCC2)c(OC)cc1Cl	none
NC(=O)c1nsc(C(=O)N(Cc2ccco2)C(C(=O)NCc2ccc(F)cc2)c2ccc(O)cc2)c1N (stereo not drawn)	none
Cc1ccc(CNC(=O)C2CCCN(S(=O)(=O)c3ccc(F)cc3)C2)cc1 (stereo not drawn)	none
C=CCn1c(COc2ccc(CC)cc2)nnc1SC/C(O)=C(\C#N)c1nc2ccccc2[nH]1	CHO-K1 Ca antag 26
CCOC(=O)N1CCN(c2ncnc3c2[nH]c2ccc(F)cc23)CC1	CHRM1 antagonist 28
CCOC(=O)C1CCN(CC(C)(C)NS(=O)(=O)c2ccccc2)CC1	M1 ag parental 18.5
Cc1nn(C(C)C(=O)NCCc2ccco2)c(=O)c2nn(-c3ccccc3)c(C)c12 (stereo not drawn)	CHRM1 PAM 31
COc1cc2c(cc1OC)CN(CC(=O)Nc1ccc(S(=O)(=O)N3CCCC3)cc1)CC2	none
CCCS(=O)(=O)NC(=O)C1(C)CCCN(C(=O)c2ccccc2Br)C1 (stereo not drawn)	none
CCOc1ccc(NS(=O)(=O)c2ccc(C(=O)NCC(c3cccs3)N3CCOCC3)cc2)cc1 (stereo not drawn)	CHRM1 agonist 29, M1 ag parental 25
Cc1onc(-c2c(Cl)cccc2Cl)c1C(=O)c1c[nH]c(C(=O)NCCCN2CCOCC2)c1	CHRM1 antagonist 76
CCN(Cc1ccccc1)S(=O)(=O)c1ccc(C(=O)N(CCCN(C)C)c2nc3cc4c(cc3s2)OCCO4)cc1	CHRM1 antagonist 21
COc1cccc(C(C(=O)NC2CCCC2)N(C(=O)c2ccco2)c2ccccc2)c1OC (stereo not drawn)	none
CCC(C)c1c(O)nc(SCC(=O)N2CCOCC2)[nH]c1=O (stereo not drawn)	CHRM1 PAM 25
O=C(OCc1nnc(-c2ccccc2)o1)c1ccc2ccccc2n1	CHO-K1 Ca antag 29.5
COCc1cc(C)nc(SCC[N+](C)(C)CC(=O)c2ccc(Br)cc2)c1C#N	CHRM1 antagonist 70.4
Cc1ccc(S(=O)(=O)N2CCC(C(=O)O)CC2)cc1C(=O)O	none
CCc1ccc(CN2CCC(Oc3cc(C(=O)NC4CC4)ccc3OC)CC2)cc1	none
Cc1c(P(=S)(c2ccccc2)c2ccccc2)[n+]2ccccc2n1C/C=C/c1ccccc1	CHRM1 antagonist 56
CCc1ccc(CN(C)C(=O)C2=CC=CN3CCS(=O)(=O)N=C23)cc1	none
OCCN1CCN(c2cc(C(F)(F)F)nc3c(F)cccc23)CC1	none
CC(C)Cn1c(-c2ccccc2F)n[nH]c1=S	none
O=S(=O)(NC1CCN(Cc2ccccc2)CC1)c1ccc(Cl)cc1	CHRM1 antagonist 52
O=C(O)c1cc([N+](=O)[O-])ccc1N1CCC(Cc2ccccc2)CC1	none
Nc1ncnc2c1ncn2[C@@H]1O[C@H](COP(=O)(O)OP(=O)(O)OP(=O)(O)O)[C@@H](O)[C@H]1O	CHRM1 agonist 53, M1 ag parental 37
CN(C)S(=O)(=O)c1ccc2oc(SCC(=O)c3c(N)n(C4CC4)c(=O)[nH]c3=O)nc2c1	M1 ag parental 20
CC(=O)N1CCCC(c2cc(C(=O)Nc3ccccc3)no2)C1 (stereo not drawn)	CHO-K1 Ca antag 34
CC(C)(C)OC(=O)[C@H](Cc1ccccc1)NC(=O)c1nc[nH]c1C(=O)NCC(=O)OCc1ccccc1	none
Cc1ccc(S(=O)(=O)N2CCC(C(=O)Nc3ccc(S(=O)(=O)N4CCCC4)cc3)CC2)cc1C	none
CC1(C)CC2CC(C)(CN2C(=S)Nc2ccccc2)C1 (stereo not drawn)	M1 ag parental 16
Cc1ccc(C(C(=O)NC2CCCCC2)N(Cc2ccccc2)C(=O)Cc2c[nH]c3ccccc23)o1 (stereo not drawn)	M1 ag parental 19
COc1ccc(-c2c[n+]3c(n2-c2ccc(C)cc2)CCCCC3)cc1	none
CCN(C(=O)COC(=O)c1ccc(S(=O)(=O)N2CCCc3ccccc32)cc1)C1CCS(=O)(=O)C1 (stereo not drawn)	CHRM1 antagonist 72
CCN(C[C@H]1N[C@@](CC)(C(=O)OC)[C@H]2C(=O)N(Cc3ccccc3)C(=O)[C@@H]12)C(=O)c1ccc(C(C)(C)C)cc1	CHRM1 antagonist 28
CCCC(=O)N1CCC(Cc2ccccc2)CC1	none
O=C(c1cnc2ccc3ccccc3c2c1)c1cc(F)ccc1O	CHO-K1 Ca PAM 40
Cc1[nH]c(=O)sc1C(=O)NCc1ccc([N+](=O)[O-])cc1	CHO-K1 Ca antag 34.8

Screens: PubChem BioAssay, The Scripps Research Institute Molecular Screening Center
